Source: PubChem BioAssay (EPA / NIEHS)
Values joined by “and” are separate entries in the source; they are usually repeats but may differ in a detail not shown here. Equal values may be shown once. Active and inactive are the calls of the source. The calls were made as follows: active = hit-call score of the fitted dose curve at least 0.9, where 1 is the maximum; inactive = score below 0.9.

Read-out: CD40, CD40 (gene 958)
Assay: BSK_IMphg_CD40: BioMAP Diversity Plus: IMphg Assay for CD40 Biomarker Activity (AID 2284288)
Settings: primary human endothelial cells with macrophages
Experimental: BSK_IMphg is a cell-based, multiplexed-readout assay that uses venular endothelial cells and macrophages, a human vascular primary cell, with measurements taken at 24 hours after chemical dosing in a microplate: 96-well plate.BSK_IMphg_CD40 is an assay component measured in the BSK_IMphg assay. It measures CD40 antibody related to regulation of gene expression using ELISA technology.Data from the assay component BSK_IMphg_CD40 was analyzed at the endpoint, BSK_IMphg_CD40, in the positive analysis fitting direction relative to DMSO as the negative control and baseline of activity. Using a type of binding reporter, gain or loss-of-signal activity can be used to understand protein changes. To generalize the intended target to other relatable targets, this assay endpoint is annotated to the 'cytokine' intended target family, where the subfamily is 'inflammatory factor'.
The levels of cell surface (or secreted, indicated by the prefix "s") biomarker endpoints were measured by ELISA. Overt cytotoxicity to cells in confluent adherent cultures (all systems other than the BT system) was assessed by measuring total protein levels using sulforhodamine B (SRB) staining in parallel cultures at the time of biomarker measurements, indicated as SRB endpoints. For proliferation assays for adherent cell types, individual cell types are cultured at sub-confluence and relative cell numbers quantified by SRB staining at time points optimized for each system (48 h: 3C and CASM3C systems; 72 h: BT and HDF3CGF systems; 96 h: SAg system). SRB was performed by staining cells with 0.1% SRB after fixation with 10% TCA and reading wells at 560 nm.Viability and proliferation of PBMC (T cells) was quantified by Alamar Blue reduction for the SAg and BT systems. For PBMC viability (referred to as PBMC Cytotoxicity within the assay endpoint names), cells were plated (75,000/well in a 96-well plate) and then chemical samples added for 1 h before addition of activators, SEB and TSST-1 (20 ng/mL final concentration each). Cells were incubated for 90 h. Then, Alamar Blue (20 uL/well) (Invitrogen, Cat DAL1100) was added for 6 h, and the plates were read with a fluorescence microplate reader at 546/580 nm (excitation/emission). For PBMC proliferation, cells were plated and activated as above but incubated for only 16 h prior to addition of Alamar Blue. Plates were read after 6 h.

Q: How did the outcome turn out when `O=C(O)CCC(F)(F)C(F)(F)C(F)(F)C(F)(F)C(F)(F)C(F)(F)F` was run?
A: The outcome was “inactive”.

Q: With `CN(Cc1cnc2nc(N)nc(N)c2n1)c1ccc(C(=O)N[C@@H](CCC(=O)O)C(=O)O)cc1` as the compound, how does the outcome read?
A: The outcome was “inactive”.

Q: With `O=P(O)(O)CCC(F)(F)C(F)(F)C(F)(F)C(F)(F)C(F)(F)C(F)(F)F` as the compound, how does the outcome read?
A: The outcome was “inactive”.

Q: With `O=S(=O)(O)C(F)(F)C(F)(F)C(F)(F)C(F)(F)C(F)(F)C(F)(F)C(F)(F)C(F)(F)C(F)(F)C(F)(F)F` as the compound, how does the AC50 read?
A: Its AC50 is 10.6 µM (active) and 6.06 µM (active).

Q: With `O=C(O)CCC(F)(F)C(F)(F)C(F)(F)C(F)(F)C(F)(F)F` as the compound, how does the outcome read?
A: Its outcome is “inactive”.

Q: With `OCC(F)(F)C(F)(F)C(F)(F)C(F)(F)C(F)(F)C(F)(F)C(F)(F)C(F)(F)C(F)(F)C(F)(F)C(F)(F)F` as the compound, how does the AC50 read?
A: Its AC50 is 1.35 µM (active).

Q: Which outcome does the source give for `O=C(CC(=O)C(F)(F)C(F)(F)C(F)(F)F)c1cccs1` here?
A: Its outcome is “inactive”.

Q: `O=P(O)(O)CCC(F)(F)C(F)(F)C(F)(F)C(F)(F)C(F)(F)C(F)(F)C(F)(F)C(F)(F)F` was tested. Which outcome did it give?
A: The outcome was “inactive”.

Q: How did the AC50 turn out when `O=C(O)C(F)(F)OC(F)(F)C(F)(F)OC(F)(F)C(F)(F)OC(F)(F)C(F)(F)C(F)(F)C(F)(F)F` was run?
A: Its AC50 is 42.4 µM (active) and 40.9 µM (active).

Q: How did the outcome turn out when `CN(CCO)S(=O)(=O)C(F)(F)C(F)(F)C(F)(F)C(F)(F)C(F)(F)C(F)(F)C(F)(F)C(F)(F)F` was run?
A: Its outcome is “inactive”.

Q: Which outcome does the source give for `C=CC(=O)OCCC(F)(F)C(F)(F)C(F)(F)C(F)(F)C(F)(F)C(F)(F)C(F)(F)C(F)(F)F` here?
A: Its outcome is “inactive”.
